# Measurements taken from publication PMC11006913.
# Substitutions are numbered along the chain they refer to.
# Tests used:
# Assay in all cases: PBM; 200 nM protein, PBS
# Conditions in all cases: dsDNA, one strand shown
# [1] = molecular target: ALX4 (Homo sapiens, UniProt Q9H161 200-286)
# [2] = molecular target: PRRX1 (Homo sapiens, UniProt P54821 80-166, F113S)
# [3] = molecular target: HOXB6 (Homo sapiens, UniProt P17509 132-218, K202E)
# [4] = molecular target: HOXA4 (Homo sapiens, UniProt Q00056 201-287, R217L)
# [5] = molecular target: MSX2 (Homo sapiens, UniProt P35548 130-214)
# [6] = molecular target: MSX2 (Homo sapiens, UniProt P35548 130-214, F161Y)
# [7] = molecular target: PRRX1 (Homo sapiens, UniProt P54821 80-166)
# [8] = molecular target: T1, VENTX (Homo sapiens, UniProt O95231 78-163, R121Q)
# T1 sequence: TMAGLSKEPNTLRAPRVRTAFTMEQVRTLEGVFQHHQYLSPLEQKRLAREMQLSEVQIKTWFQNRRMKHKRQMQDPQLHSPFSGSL
# [9] = molecular target: T2, VENTX (Homo sapiens, UniProt O95231 78-163, Y115F)
# T2 sequence: T1 sequence with Y38F, Q44R
# [10] = molecular target: HOXA2 (Homo sapiens, UniProt O43364 129-215, R185T)
# [11] = molecular target: T3, PAX4 (Homo sapiens, UniProt O43316 9-242, R200Q)
# T3 sequence: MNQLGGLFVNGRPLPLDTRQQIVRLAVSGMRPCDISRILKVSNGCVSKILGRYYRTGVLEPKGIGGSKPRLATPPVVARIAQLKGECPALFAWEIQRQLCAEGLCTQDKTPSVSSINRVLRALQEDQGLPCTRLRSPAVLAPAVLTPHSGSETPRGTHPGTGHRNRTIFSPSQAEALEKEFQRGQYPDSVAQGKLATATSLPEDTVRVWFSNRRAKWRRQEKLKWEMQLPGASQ
# [12] = molecular target: VAX1 (Homo sapiens, UniProt Q5SQQ9 86-172, T142I)
# [13] = molecular target: VAX1 (Homo sapiens, UniProt Q5SQQ9 86-172, K157R)
# [14] = molecular target: HOXA2 (Homo sapiens, UniProt O43364 129-215, R185K)
# Chain of HOXA2 (Homo sapiens, UniProt O43364 129-215, R185K) (O43364 129-215 R185K): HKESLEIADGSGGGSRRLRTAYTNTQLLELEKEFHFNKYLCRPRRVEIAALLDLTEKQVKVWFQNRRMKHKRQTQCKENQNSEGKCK
# Chain of PRRX1 (Homo sapiens, UniProt P54821 80-166, F113S) (P54821 80-166 F113S): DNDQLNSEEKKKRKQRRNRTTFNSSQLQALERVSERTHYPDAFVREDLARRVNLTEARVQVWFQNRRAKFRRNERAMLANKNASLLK
# Chain of PRRX1 (Homo sapiens, UniProt P54821 80-166) (P54821 80-166): as the sequence (P54821 80-166 F113S) above, with S34F counted along it
# Chain of MSX2 (Homo sapiens, UniProt P35548 130-214, F161Y) (P35548 130-214 F161Y): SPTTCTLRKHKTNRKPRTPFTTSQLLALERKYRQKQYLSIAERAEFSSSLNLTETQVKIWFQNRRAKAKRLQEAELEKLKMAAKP
# Chain of MSX2 (Homo sapiens, UniProt P35548 130-214) (P35548 130-214): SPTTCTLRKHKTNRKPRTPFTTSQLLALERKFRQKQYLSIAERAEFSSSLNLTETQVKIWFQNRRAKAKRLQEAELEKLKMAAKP
# Chain of ALX4 (Q9H161 200-286): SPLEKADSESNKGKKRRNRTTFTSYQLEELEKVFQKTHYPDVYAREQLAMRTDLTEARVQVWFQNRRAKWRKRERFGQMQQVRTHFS
# Chain of HOXB6 (P17509 132-218 K202E): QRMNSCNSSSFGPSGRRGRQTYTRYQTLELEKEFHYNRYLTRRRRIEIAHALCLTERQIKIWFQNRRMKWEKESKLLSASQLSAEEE
# Chain of HOXA2 (Homo sapiens, UniProt O43364 129-215, R185T) (O43364 129-215 R185T): as the sequence (O43364 129-215 R185K) above, with K57T counted along it
# Chain of VAX1 (Homo sapiens, UniProt Q5SQQ9 86-172, K157R) (Q5SQQ9 86-172 K157R): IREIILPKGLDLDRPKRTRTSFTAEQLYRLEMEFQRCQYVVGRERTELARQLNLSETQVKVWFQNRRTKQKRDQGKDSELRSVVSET
# Chain of VAX1 (Homo sapiens, UniProt Q5SQQ9 86-172, T142I) (Q5SQQ9 86-172 T142I): as the sequence (Q5SQQ9 86-172 K157R) above, with T57I, R72K counted along it
# Chain of HOXA4 (Q00056 201-287 R217L): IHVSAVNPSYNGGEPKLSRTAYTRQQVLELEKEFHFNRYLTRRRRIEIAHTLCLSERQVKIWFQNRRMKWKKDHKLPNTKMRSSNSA
sequence,measurement,setting,value
CAATTATA,binding signal,[1],"13.8 upbm affinity estimate (log intensity, higher = more binding, comparable within an allelic series)"
same,binding signal,[2],"11.5 upbm affinity estimate (log intensity, higher = more binding, comparable within an allelic series)"
same,binding signal,[3],"10 upbm affinity estimate (log intensity, higher = more binding, comparable within an allelic series)"
same,binding signal,[4],"12 upbm affinity estimate (log intensity, higher = more binding, comparable within an allelic series)"
same,binding signal,[5],"14 upbm affinity estimate (log intensity, higher = more binding, comparable within an allelic series)"
same,binding signal,[6],"13.7 upbm affinity estimate (log intensity, higher = more binding, comparable within an allelic series)"
same,binding signal,[7],"13.4 upbm affinity estimate (log intensity, higher = more binding, comparable within an allelic series)"
AATTATAA,binding signal,[1],"13.7 upbm affinity estimate (log intensity, higher = more binding, comparable within an allelic series)"
same,binding signal,[2],"11.4 upbm affinity estimate (log intensity, higher = more binding, comparable within an allelic series)"
same,binding signal,[5],"13.4 upbm affinity estimate (log intensity, higher = more binding, comparable within an allelic series)"
same,binding signal,[6],"13 upbm affinity estimate (log intensity, higher = more binding, comparable within an allelic series)"
same,binding signal,[7],"13.3 upbm affinity estimate (log intensity, higher = more binding, comparable within an allelic series)"
GCCAATTA,binding signal,[8],"11.8 upbm affinity estimate (log intensity, higher = more binding, comparable within an allelic series)"
same,binding signal,[1],"14 upbm affinity estimate (log intensity, higher = more binding, comparable within an allelic series)"
same,binding signal,[2],"11.2 upbm affinity estimate (log intensity, higher = more binding, comparable within an allelic series)"
same,binding signal,[9],"11.5 upbm affinity estimate (log intensity, higher = more binding, comparable within an allelic series)"
same,binding signal,[10],"12.6 upbm affinity estimate (log intensity, higher = more binding, comparable within an allelic series)"
same,binding signal,[11],"11.9 upbm affinity estimate (log intensity, higher = more binding, comparable within an allelic series)"
same,binding signal,[5],"14 upbm affinity estimate (log intensity, higher = more binding, comparable within an allelic series)"
same,binding signal,[6],"13.6 upbm affinity estimate (log intensity, higher = more binding, comparable within an allelic series)"
same,binding signal,[12],"12.4 upbm affinity estimate (log intensity, higher = more binding, comparable within an allelic series)"
same,binding signal,[7],"13.3 upbm affinity estimate (log intensity, higher = more binding, comparable within an allelic series)"
same,binding signal,[13],"12.6 upbm affinity estimate (log intensity, higher = more binding, comparable within an allelic series)"
CGCAATTA,binding signal,[9],"11.4 upbm affinity estimate (log intensity, higher = more binding, comparable within an allelic series)"
same,binding signal,[3],"9.82 upbm affinity estimate (log intensity, higher = more binding, comparable within an allelic series)"
same,binding signal,[10],"12.4 upbm affinity estimate (log intensity, higher = more binding, comparable within an allelic series)"
same,binding signal,[14],"13.1 upbm affinity estimate (log intensity, higher = more binding, comparable within an allelic series)"
same,binding signal,[5],"13.7 upbm affinity estimate (log intensity, higher = more binding, comparable within an allelic series)"
same,binding signal,[6],"13.4 upbm affinity estimate (log intensity, higher = more binding, comparable within an allelic series)"
GCCGTCGC,binding signal,[2],"9.29 upbm affinity estimate (log intensity, higher = more binding, comparable within an allelic series)"
same,binding signal,[7],"9.58 upbm affinity estimate (log intensity, higher = more binding, comparable within an allelic series)"
